# TCR activator = Activators of T cell receptors: qHTS campaign | AID 504894, 2011 | primary human leukocytes, anti-CD3, IL-2 HTRF, 48 h | Potency, µM (doses to about 9.22 µM), without a hit: at the highest dose activation of IL-2 secretion, actives largely listed as activators | 330,000 tested, under 10 active; also: % of control where 0% means no effect
#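 IL-2 produced over 48 hr by a-CD3 bead-stimulated primary human leukocytes exposed to compounds was detected with a homogeneous time-resolved FRET immunoassay, 665nm acceptor signal after 320nm excitation.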
# Sfp PPTase inh = qHTS Assay for Inhibitors of Bacillus subtilis Sfp phosphopantetheinyl transferase (PPTase). Potency, µM, for the others: largest response in the series, negative = inhibition, most hits filed as inhibitors. actives 3.5% (n = 310,000). 4'-phosphopantetheinyl transferase ffp (Bacillus subtilis), Q9F4F7. Biochemical Sfp PPTase activity, qHTS. AID 1490, 2009;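 also: the enzyme is Sfp with the accession as filed and its product quenches rhodamine fluorescence; potency is read from the fitted curve at half-maximal effect; 0% = enzyme reaction without inhibitor and -100% = no enzyme wells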
#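 Compounds were incubated with enzyme (final 15 nM) for 15 min at room temperature before substrate addition started the reaction. Fluorescence at 525 nm excitation, 598 nm emission was recorded immediately and after 30 minutes.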
# uPA surface inh = qHTS for Inhibitors of Cell Surface uPA Generation; cell surface uPA generation assay, qHTS; Potency, µM (top dose mostly 38.3 µM), inactives show top-dose activity change, negative = inhibition, hits mostly inhibitors; actives 0.31% (n = 330,000); active = well fitted inhibition curve with a large enough effect; inconclusive = small, poorly fitted or top-dose-only effect; inactive = no such curve, though single readings can be large or run the other way; tested in mouse RAW 264.7 cells; also: potency is read from the fitted curve at half-maximal effect; % is scaled to controls: 0 for no effect and ±100 for the full control effect; nearly all actives have a fitted effect of over 55% in size
# ClpP mod = qHTS Assay for Activators of ClpP. actives 1.9% (n = 340,000). purified B. subtilis ClpP, FRET peptide cleavage, 20 min. Potency, µM (titrated, usually from 57.5 µM), for inactives: at the highest dose activity change, negative = active. ATP-dependent Clp protease proteolytic subunit (Bacillus subtilis (strain 168)), P80244; active = well fitted falling curve with a large enough effect; inconclusive = small, poorly fitted or top-dose-only effect; inactive = no such curve, though single readings can be large or run the other way; also: potency is read from the fitted curve at half-maximal effect; the source files actives as falling curves though it sought activators and does not explain the sign; nearly all actives have a fitted effect of over 65% in size
# Target sequence (P80244 whole entry, looked up): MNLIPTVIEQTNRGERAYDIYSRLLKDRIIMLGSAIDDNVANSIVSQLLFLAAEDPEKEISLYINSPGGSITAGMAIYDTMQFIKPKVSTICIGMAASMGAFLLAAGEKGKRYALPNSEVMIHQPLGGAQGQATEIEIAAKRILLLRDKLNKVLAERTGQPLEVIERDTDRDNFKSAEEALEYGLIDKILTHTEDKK
#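 FRET quenching reversal measured ClpP activation: 10 microg/mL B. subtilis ClpP at pH 8 with the FRET-FV decapeptide, read at 430 nm after 320 nm excitation. The 20-min minus 0-min signal was scaled between DMSO/no-enzyme wells and ADEP (5.8 microM final).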
# An asterisk follows results filed as active; ? = inconclusive; / = not tested or not shown; [ ] = remark or other dose. A selection: hits, their analogues and other compounds. The true share with any hit is near 4.2%. Unless noted, calls follow the shape of the dose curve; as a rule, active = well fitted curve in the direction sought with a large enough effect; inconclusive = small, poorly fitted or top-dose-only effect, or another doubt; inactive = no such curve, though single readings can be large; an effect the other way counts as inactive or inconclusive.
SMILES,TCR activator,Sfp PPTase inh,uPA surface inh,ClpP mod
COc1ccccc1C(=O)NC(=O)Nc1ccc(-c2cc(C(F)(F)F)nn2-c2ccccc2)cc1,/,/,/,0%
O=C(N/N=C/c1ccccn1)c1ccc([N+](=O)[O-])cc1,-4%,-10%,5%,/
O=C(N/N=C/C(Br)=C/c1ccccc1)c1cccs1,-1%,56µM*,-11%,/
COc1cccc(C(=O)Nc2ccc(Cl)c(-c3nc4ccccc4[nH]3)c2)c1,/,/,/,-20%
COc1cccc2c1C(=O)/C(=C\c1ccc(N(C)C)cc1)C2,/,/,/,0%
CCCCc1nc2c(c3c1C[C@H](C)OC3)CN(S(=O)(=O)c1c(C)noc1C)CC2,/,4%,/,/
CN(CC(=O)O)c1ccc(/C=C/c2ccnc3ccccc23)cc1,/,/,/,-1%
O=C(c1ccco1)N1CCN(CCOCCOc2cccc3ccccc23)CC1,1%,11%,3%,-2%
O=C(NNC(=O)C12CC3CC(CC(C3)C1)C2)c1cnccn1,-3%[46.1 µM],-28%,-6%,1%
O=C(C[n+]1cccc(NC(=O)c2ccccc2)c1)c1cccc([N+](=O)[O-])c1,-5%,-13%,-4%,/
CC(C)Cn1cc(C(=O)NCC2CCCO2)c2c3ccccc3n(C)c2c1=O (configuration not stated),7%,?,/,16µM*
COc1cc(C/C=C\c2ccccc2)c(OC)cc1O,/,45µM*,/,/
Cc1c(C)n(CC(O)CN2CCCCC2)c2ccccc12 (configuration not stated),0%,-25%,2%,32µM*
O=C(O)c1ccc2c(ccc3nn(-c4ccc(/C=C/c5ccc(-n6nc7ccc8cc(C(=O)O)ccc8c7n6)cc5[S+](=O)([O-])[O-])c([S+](=O)([O-])[O-])c4)nc32)c1,/,/,/,5%
O=C(NCc1csc2ccccc12)Nc1cc(Cl)cc(Cl)c1,-5%,-7%,-6%,-21%
O=C(COc1ccc([N+](=O)[O-])cc1)NNC(=S)NC(=O)c1ccc(Br)cc1,-2%,45µM*,1%,/
Oc1ccccc1Nc1nc(NCc2ccco2)c2ccccc2n1,3%,25µM*,7%,2%
Cc1cc(C(F)(F)F)nn1-c1nc(-c2ccccc2)cc(C(F)(F)F)n1,/,/,/,-3%
Fc1ccccc1Cc1noc(CN2CCC(OCc3cccnc3)CC2)n1,1%,35µM*,2%,/
Cc1ccc2[nH]c(=O)c(C(c3nnnn3CC3CCCO3)N3CCCc4ccccc43)cc2c1 (configuration not stated),-4%,45µM*,/,-4%
COc1cccc(-n2c(=O)c3ccccc3n3c(=S)[nH]nc23)c1,-4%,?,3%,/
CC(C)(C)c1cc(C(=O)N/N=C/c2ccc(O)cc2)n(-c2ccccc2)n1,-2%,1%,-14%,32µM*
COCCn1c(=N)c(C(=O)NCCc2ccccc2)cc2c(=O)n3cccc(C)c3nc21,2%,/,-8%,1.4µM*
CC(C)C[C@H](NC(=O)OC(C)(C)C)C(=O)N/N=C/c1ccc2nccnc2c1,3%,13%,/,-6%
COc1ccccc1-c1noc(CCCC(=O)Nc2cccc(C(F)(F)F)c2)n1,/,/,/,0%
SMILES,TCR activator,Sfp PPTase inh,uPA surface inh,ClpP mod
Cc1nc(SCC(=O)Nc2ccccn2)n[nH]1,-7%,6%,2%,/
CN1C(=O)C2(N=c3ccccc3=N2)c2ccccc21,-7%,-3%,-12%,13µM*
Cc1ccc(S(=O)(=O)N2[C@@H](CO)CO[C@H]2CC(=O)c2ccc(F)cc2)cc1,/,/,/,1%
CSc1oc(-c2ccco2)nc1S(=O)(=O)c1ccc(F)cc1,-5%[46.1 µM],79µM*,-7%,-3%
N#Cc1ccccc1NC(=S)NC(=O)c1cccnc1,/,50µM*,-1%,0%
CN(C)S(=O)(=O)c1ccc(Cl)c(NC(=O)COC(=O)c2ccc3c(c2)NC(=O)CS3)c1,-3%,25µM*,2%,-3%
CCc1ccc(NC(=O)CSc2nc3c(sc4ccccc43)c(=O)n2CCN(CC)CC)cc1,/,/,/,4%
CCN(CC)CCOC(=O)c1ccc(N/C=C(/C#N)c2nc(-c3cc4ccccc4oc3=O)cs2)cc1,-3%,-29%,-9%,-1%
CCCCOC(=O)c1ccc(OC(=O)c2sc3ncn(Cc4ccccc4Cl)c(=O)c3c2C)cc1,/,/,/,-1%
CC(C)(C)c1ccc(C(=O)Nn2c(CCC(=O)O)ccc2-c2cccs2)cc1,2%,56µM*,/,-1%
O=C(NN=Cc1ccccc1O)C(O)(c1ccccc1)c1ccccc1,0%,/,-3%,5%

# Screening data as filed in PubChem.
